Assay results reported in PubChem BioAssay (Tox21).
Inconclusive results are not listed. Values without a mark were called inactive. Activity calls are given as the source filed them. The call rests on the fitted dose curve; in most records, active means well fitted cell-killing curve with a large enough effect in the repeat runs; inconclusive means weak or mixed curves, or effect the other way; inactive means no such curve, though single readings can be large or run the other way.

experiment: Caspase-3/7 induction in CHO-K1 cells by small molecules, qHTS cell viability counter screen (AID 1346979); settings: CellTiter-Fluor fluorescence, 17 h; series mostly up to 92.4 µM; activity change, negative = cytotoxicity: at the top concentration; further: nearly all actives have a fitted effect of over 35% in size
Excerpt: National Center for Advancing Translational Sciences [NCATS]
NIH Chemical Genomics Center [NCGC]
U.S. Environmental Protection Agency [EPA]
National Institutes of Environmental Health Sciences [NIEHS]
National Toxicology Program [NTP]
U.S. Food and Drug Administration [FDA]
Apoptosis is a process of programmed cell death and plays a central role in the development of multicellular organisms. It is a highly regulated process and induces cell death by activating caspases, which are the members of cysteine aspartic acid-specific protease (caspase) family. Caspases involved in apoptosis are classified by their mechanism of action as initiator caspases (caspase-2, -8, -9 and -10) and executioner caspases (caspase-3, -6, and -7). Inhibition of apoptosis results in number of cancers, autoimmune diseases, inflammatory diseases and viral infection. To identify small molecule compounds that induce apoptosis, a homogeneous, luminescent Caspase-Glo 3/7 assay was used. Wild type CHO-K1 cells were used to screen Tox21 libraries for identifying caspase-3/7 activity inducers. Also cytotoxicity of the compounds was tested in parallel by measuring the cell viability using CellTiter-Fluor assay system in the same wells.
Tox21 Assay Protocol Summary:
CHO-K1 cells were dispensed at 1,500 per well in 5uL of culture medium into white solid bottom 1536-well plates (Corning Life Sciences, Corning, NY) using a Multidrop Combi (Thermo Scientific, Waltham, MA) dispenser. The assay plates were incubated at 37 C and 5% CO2 for 5hr, and then 23nL of compounds dissolved in DMSO and positive control were transferred using a Pintool station (Wako, San Diego, CA). The assay plates were incubated at 37C and 5% CO2 for 17hr. For cytotoxicity read, after 16hr incubation at 37C, 1uL CellTiter-Fluor reagent (Promega Corporation, Madison, WI) was added to each well of the assay plates using Flying Reagent Dispenser (FRD, Aurora Discovery, San Diego, CA). After 1hr incubation at 37C and 5% CO2, the fluorescence signal was quantified using a ViewLux plate reader (PerkinElmer, Shelton, CT).
On the % scale 0 is the no-effect control and ±100 the full control effect; potency means the concentration at half of the fitted maximal effect.

Row | SMILES | activity change, negative = cytotoxicity | Potency
1 | S=C(S)NCCNC(=S)S | 8.46% | –
2 | CCCCc1cc2ccccc2c(OCCN(C)C)n1 | -1.11% [at 42.5 µM] | –
3 | CN1CCC(OC(c2ccccc2)c2ccccc2)CC1 | 1.48% [at 42.5 µM] | –
4 | Cc1cc(O)ccc1N | – | 61.4 µM (active)
5 | CC(O)C1CCCCC1 (stereo not given) | 8.69% | –
6 | CC(C)(C)c1ccc(S)cc1 | -3.51% | –
7 | c1ccc(-c2nc[nH]c2-c2ccccc2)cc1 | 1.16% [at 42.5 µM] | –
8 | CC(=O)[C@@]1(O)CC[C@H]2[C@@H]3C[C@H](C)C4=CC(=O)CC[C@]4(C)[C@H]3CC[C@@]21C | -0.707% [at 42.5 µM] | –
9 | CCOc1cc(OCC)c(C(=O)CCC(=O)O)cc1OCC | 7.42% [at 42.5 µM] | –
10 | N#CCc1cccc(C(F)(F)F)c1 | 9.62% | –
11 | CCCCCCCCCC=O | 14.4% | –
12 | NC(N)=NN=C(/C=C/c1ccc([N+](=O)[O-])o1)/C=C/c1ccc([N+](=O)[O-])o1 | – | 5.31 µM (active)
13 | O=C1c2cccc(O)c2C(=O)c2c(O)cc(CO)cc21 | -8.41% | –
14 | CC(C(=O)O)c1ccc(-c2ccccc2)c(F)c1 (stereo not given) | 12.5% | –
15 | O=C(O)c1cccc(N(Cc2cccnc2)c2ccc(OC(F)F)c(OC(F)F)c2)c1 | – | 68.6 µM (active)
16 | O=C(c1ccccc1)c1ccc2n1CCC2C(=O)O (stereo not given) | 9.67% [at 42.5 µM] | –
17 | CN(C)CCCOc1nn(Cc2ccccc2)c2ccccc12 | -2.87% [at 42.5 µM] | –
18 | Cc1occc1S | 1.52% | –
19 | CCCCCCCCC(CO)CCCCCC (stereo not given) | 8.51% | –
20 | CCCCOC(O)CC (stereo not given) | 6.85% | –

Row | SMILES | activity change, negative = cytotoxicity | Potency
21 | C[Si](C)O[Si](C)(C)O[Si](C)(C)O[Si](C)C | 9.7% | –
22 | CCCC(=O)OCC | 4.03% | –
23 | Oc1ccc(O)c2c(O)cccc12 | -2.06% | –
24 | CCCCCCCCCO | 3.03% | –
25 | CCOC(=O)[C@H](CCc1ccccc1)N[C@H]1CCc2ccccc2N(CC(=O)O)C1=O | – | 23.7 µM (active)
26 | O=C(Cl)c1ccc([N+](=O)[O-])cc1 | 2.38% | –
27 | Nc1nc(CC(=O)O)cs1 | 0.311% | –
28 | CNCC[C@@H](Oc1ccccc1C)c1ccccc1 | -3.35% [at 42.5 µM] | –
29 | CC(C)CCCC(C)CCO (stereo not given) | 8.61% | –
30 | CCCCOc1ccc(CC(=O)NO)cc1 | – | 23.7 µM (active)
31 | O=C(O)/C=C/c1cnc[nH]1 | 7.35% | –
32 | Cc1cccc(C(C)(C)C)c1O | -3.16% | –
33 | Cc1ccccc1N=Nc1ccc(N=Nc2c(O)ccc3ccccc23)c(C)c1 | – | 13.3 µM (active)
34 | CCC(=O)OC(C)(C)C1CC=C(C)CC1 (stereo not given) | 8.52% | –
35 | Cc1ccc(C(N)=O)cc1N | 10.5% | –
36 | CCOC(=O)CC(C)C | 2.31% | –
37 | COc1ccc([C@@H]2Sc3ccccc3N(CCN(C)C)C(=O)[C@@H]2OC(C)=O)cc1 | -0.521% [at 42.5 µM] | –
38 | CCN(CC)C(C)=O | 9.36% | –
39 | CC(=O)CC(=O)c1ccccc1 | 2.94% | –
40 | C=CC(=O)OCC(C)OCC(C)OCC(C)OC(=O)C=C (stereo not given) | – | 24.3 µM (active)
